Screening results (PubChem)
Most compounds without a hit are left out; they make up all but 3% or so of the library.
TrxR1 substrate = qHTS Assay for Substrates of Mammalian Selenoprotein Thioredoxin Reductase 1 (TrxR1): qHTS. Thioredoxin reductase 1, cytoplasmic (Rattus norvegicus), O89049. purified TrxR1 substrate turnover, NADPH consumption readout. Potency, µM (series often up to 114 µM). 390,000 compounds, 0.01% hits; further: nearly all actives have a fitted effect of over 50% in size
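Rat TrxR1, dispensed at 90 nM, was prereduced with 400 uM NADPH (final) for 5 min at ~22 deg C, then incubated with compound 15 min before 400 uM selenite. A first-read NADPH fluorescence drop versus no-compound background flagged substrates.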
TrxR1 inh = qHTS Assay for Inhibitors of Mammalian Selenoprotein Thioredoxin Reductase 1 (TrxR1): qHTS; Thioredoxin reductase 1, cytoplasmic (Rattus norvegicus), O89049; recombinant rTrxR1, NADPH fluorescence consumption, selenite substrate; Potency, µM (titrated, usually from 114 µM), actives largely listed as inhibitors; 390,000 compounds, 1% hits; AID 588453, 2011; further: nearly all actives have a fitted effect of over 65% in size
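Rat TrxR1 (90 nM in the dispensed reagent) was pre-reduced with 400 uM NADPH for 5 min at room temperature, then incubated with compound for 15 min. After 400 uM selenite was added, NADPH fluorescence (Ex 340/Em 450 nm) was followed for 8 min.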
Nrf2 block = Nrf2 qHTS screen for inhibitors; A549 ARE-Fluc reporter, luciferase luminescence, 18-24 h; Potency, µM (highest dose often 46 µM), usual class: inhibitors; 360,000 compounds, 2.1% hits; further: nearly all actives have a fitted effect of over 60% in size
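Cells were seeded and rested 2 h, then exposed to compounds for 18-24 h. CellTiter-Fluor was read first as a viability measure. BugLite was added 15 min before the final luminescent read of ARE-luciferase activity in A549 cells.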
GALK inh = qHTS Assay for Inhibitors of Human Galactokinase (GALK); Purified GALK, Kinase-Glo residual ATP luminescence; Potency, µM (highest dose often 57.5 µM), usual class: inhibitors; AID 1868, 2009; 270,000 compounds, 0.007% hits; P51570
Target sequence (P51570 whole entry, looked up): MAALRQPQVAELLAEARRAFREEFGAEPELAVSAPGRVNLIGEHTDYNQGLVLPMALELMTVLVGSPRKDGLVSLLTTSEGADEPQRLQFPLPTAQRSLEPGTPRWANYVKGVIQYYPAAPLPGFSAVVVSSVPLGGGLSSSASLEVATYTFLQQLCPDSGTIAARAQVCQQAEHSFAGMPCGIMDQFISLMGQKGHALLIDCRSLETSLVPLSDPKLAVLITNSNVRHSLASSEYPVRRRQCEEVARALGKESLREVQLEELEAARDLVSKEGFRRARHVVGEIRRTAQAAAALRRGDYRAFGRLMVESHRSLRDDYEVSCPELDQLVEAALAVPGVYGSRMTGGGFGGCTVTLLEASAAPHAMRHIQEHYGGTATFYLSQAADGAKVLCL
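The enzyme phosphorylates galactose (100 uM) using ATP (35 uM); inhibition is detected as higher residual ATP, quantified by bioluminescence after 1 h reaction at room temperature, pH 8.0.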
A549 viability = Nrf2 qHTS screen for inhibitors: counterscreen for cytotoxicity. A549 ARE-Fluc cells, CellTiter-Fluor viability, 18-24 h. Potency, µM (titrated, usually from 46 µM), most hits filed as inhibitors. 390,000 compounds, 0.16% hits
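Cytotoxicity counterscreen: CellTiter-Fluor fluorescence was measured in A549 ARE_Fluc cells after 18-24 h of compound exposure in a concentration series. The subsequent BugLite luminescent read reports ARE-luciferase activity.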
Nrf2 activator = qHTS of Nrf2 Activators; AREc32 ARE-luciferase reporter (MCF7-derived line), luminescence, 24 h; Potency, µM (top dose mostly 46.1 µM), usual class: activators; 410,000 compounds, 0.31% hits; AID 624171, 2012; further: nearly all actives have a fitted effect of over 65% in size
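Reporter line AREc32 (ARE-Fluc), seeded overnight in OPTI-MEM with 5% FBS; compound pin-transferred, 24 hr at 37 deg C, 5% CO2; luminescent read-out.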
Numbers stand for hits; – = inactive; ? = inconclusive; · = not tested or not shown; [ ] = dose if it differs, or a comment. The call rests on the fitted dose curve; in most records, active means well fitted curve in the direction sought with a large enough effect; inconclusive means small, poorly fitted or top-dose-only effect, or another doubt; inactive means no such curve, though single readings can be large; an effect the other way counts as inactive or inconclusive.

SMILES | TrxR1 substrate | TrxR1 inh | Nrf2 block | GALK inh | A549 viability | Nrf2 activator
O=C(Nc1ccc(-c2nc3ncccc3o2)cc1)c1ccco1 | – | 39.8µM | – | – | – | –
CC(C)COc1ccc(C(=O)Nc2sc3c(c2C(=O)O)CC(C)(C)OC3)cc1 | – | – | 5.8µM | – | ? | –
Cc1ccc(CNC(=O)c2ccc(CS(=O)(=O)Cc3ccc(F)cc3)o2)cc1 | – | – | · | · | – | –
O=S(=O)(c1ccccc1)c1nnn2c1nc(NC1CCN(Cc3ccccc3)CC1)c1cc(Cl)ccc12 | – | – | 6.5µM | – | ? | –
CC1(C)Cc2c(sc3[nH]c(=S)n(Cc4ccco4)c(=O)c23)CO1 | – | 50.1µM | – | – | – | –
CCCCNC(=O)CSc1nc2ccccc2n1S(=O)(=O)c1ccc(Br)cc1 | – | – | – | · | – | –
CN(C)c1ccc(NC(=O)CC(NCc2cccnc2)C(=O)O)cc1 (configuration not stated) | – | – | – | · | – | –
CC1(C)C(/C=C/C=C/C=C/C=C2\N(CCCCS(=O)(=O)O)c3ccc4ccccc4c3C2(C)C)=[N+](CCCCS(=O)(=O)[O-])c2ccc3ccccc3c21 | – | 3.55µM | ? | · | ? | –
CC1=C(C)/C(=N/OC(=O)c2cccc([N+](=O)[O-])c2)C=CC1=O | – | 8.9µM | ? | – | – | ?
O=C(O)/C=C\C(=O)NNC(=O)c1cc(-c2ccccc2)n[nH]1 | – | – | – | – | – | –
COc1ccc(/C=C/c2cccc[n+]2C)c(O)c1 | – | – | – | – | ? | –
Cc1sc(NC(=O)CSc2nc(N)cc(N)n2)c(C#N)c1C | – | – | 20.6µM | – | – | –
O=C(NC1=C(Nc2ccc(Cl)cc2)C(=O)c2ccccc2C1=O)c1ccccc1 | – | ? | ? | – | – | –
CN(Cc1cccs1)c1ncnc2ccc(-c3ccc4cnn(C)c4c3)cc12 | · | · | – | · | ? | ·
CCN(CC(=O)Nc1cc(Cl)ccc1C)C(=O)C1COc2ccccc2O1 (configuration not stated) | – | 50µM | – | · | – | –
Cc1ccccc1/C=C/C(=O)c1ccc([N+](=O)[O-])o1 | – | 3.5µM | ? | · | – | ?
Cc1ccc(CC(=O)N(Cc2nc(-c3ccc(C)cc3)no2)C(C)C)cc1 | – | – | – | · | – | –
CCOC(=O)c1c2c(n(-c3ccc(OC)cc3)c1C)C(=O)C(=O)c1ccccc1-2 | 56µM | ? | ? | · | ? | –
CCCCn1c(N)c(C(=S)NC(=O)CC(C)(C)C)c(=O)n(C)c1=O | – | 39.8µM | ? | – | ? | –
O=c1[nH]nc(SCCS(=O)(=O)c2ccc(F)cc2)n1-c1ccccc1 | – | – | – | – | – | 12.6µM
Cc1ccc(C(=O)Nc2ccc(N3CCOCC3)cc2)cc1S(=O)(=O)N1CCCCC1 | – | – | ? | · | – | –
O=C(NCCc1ccccc1)c1ccc(Cl)c(S(=O)(=O)N2CCCC2)c1 | – | – | ? | – | – | –
Cc1cccc(C(=O)Nc2ccc(C(=O)N/N=C/c3cccnc3)cc2)c1 | – | – | ? | – | – | –
CC(=O)Nc1nc2ccccc2n1Cc1ccccc1 | – | – | – | – | – | –
CCCCCCC[n+]1ccc(/C=C/c2c[nH]c3ccccc23)cc1 | – | – | · | · | · | ·
O=C(CN1CCN(c2ccccc2)CC1)c1c[nH]c2ccccc12 | – | – | – | – | – | –
Cc1ccc(-c2cc(-c3ccccc3)c3c(N)c(S(C)(=O)=O)sc3n2)cc1 | – | – | 13µM | – | – | –
CN(C)S(=O)(=O)c1cccc(-c2nn(-c3ccccc3)cc2/C=C2\SC(=S)NC2=O)c1 | – | – | 16µM | – | ? | –
